Measured values taken from PubChem BioAssay (NCATS).
Records with an inconclusive call do not appear. Entries that show only a call come without a potency. Activity calls are given as the source filed them. The call rests on the fitted dose curve; in most records, active means well fitted curve in the direction sought with a large enough effect; inconclusive means small, poorly fitted or top-dose-only effect, or another doubt; inactive means no such curve, though single readings can be large; an effect the other way counts as inactive or inconclusive.

Tests used:
[1] = molecular target: Phospholipid hydroperoxide glutathione peroxidase GPX4 (Homo sapiens) (UniProt P36969); assay: Primary qHTS Assay for Inhibitors of Recombinant Selenoprotein Glutathione Peroxidase 4 (GPX4) (AID 1845192); further: nearly all actives have a fitted effect of over 65% in size
Sequence of Phospholipid hydroperoxide glutathione peroxidase GPX4 (Homo sapiens) (P36969 whole entry, looked up): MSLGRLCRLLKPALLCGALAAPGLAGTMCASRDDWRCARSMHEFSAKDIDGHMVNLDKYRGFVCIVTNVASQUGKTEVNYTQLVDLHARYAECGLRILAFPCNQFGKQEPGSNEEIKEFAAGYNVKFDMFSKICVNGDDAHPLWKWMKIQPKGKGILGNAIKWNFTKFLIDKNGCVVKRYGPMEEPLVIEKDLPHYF
Outline: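 NADPH consumption, followed by fluorescence at 340/450 nm between 0 and 15 min, reports GPX4 activity via coupled glutathione reductase (100 nM). Enzyme 200 nM was pre-exposed to compound 30 min; 0.5 mM cumene hydroperoxide and 1 mM GSH served as substrates.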

[2] = molecular target: Luciferin 4-monooxygenase (Photinus pyralis) (UniProt P08659); assay: Primary firefly luciferase (FLuc) qHTS assay for identification of artifact compounds. (AID 1845220); further: nearly all actives have a fitted effect of over 60% in size; further: potency means the concentration at half of the fitted maximal effect
Outline: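 Cell-free, 1536-well qHTS. Buffer pH 7.6 with 0.01% Tween-20 and 0.05% BSA; 10 uM D-luciferin, 10 uM ATP; 10 nM P. pyralis luciferase; luminescence after 5 min.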

[3] = Primary fluorescence-based thiol-reactive (MSTI) qHTS assay for identification of artifact compounds. (AID 1845221); further: nearly all actives have a fitted effect of over 65% in size; further: potency means the concentration at half of the fitted maximal effect
Outline: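 qHTS titration of compound; 4 uM MSTI, PBS pH 7.4, 2% DMSO; 1 h RT, dark; fluorescence 525/598 nm; normalized to Acetyl-MSTI and MSTI; 4-parameter Hill fit.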

[4] = test system: Nanoluciferase (engineered Oplophorus gracilirostris luciferase); assay: Primary Nanoluciferase (NLuc) qHTS assay for identification of artifact compounds. (AID 1845222); further: series mostly up to about 54 µM
Outline: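 Compounds are pinned into diluted (1:55) conditioned medium of NLuc-expressing S16 cells and held 15 min at room temperature protected from light. Nano-Glo substrate follows, and luminescence is read 5 min later.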

[5] = Primary redox qHTS assay for identification of artifact compounds. (AID 1845223)
Outline: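 Amplex Red (25 uM) and HRP (250 mU/mL) in HBSS, with compounds for 15 min, then 250 uM DTT for 30 min, room temperature, dark. Fluorescence 525/598 nm read; normalized to DMSO and 10 uM DA3003; Hill fit.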

Compound | Potency [1] | Potency [2] | Potency [3] | Potency [4] | Potency [5]
CC1(C)CC(NC(=O)C(=O)Nc2ccc(Br)cc2)CC(C)(C)N1 | inactive | inactive | inactive | inactive | inactive
CC(C)=CCC[C@](C)(O)[C@H]1CC[C@]2(C)[C@@H]1[C@H](O)CC1[C@@]3(C)CC[C@H](O)C(C)(C)C3[C@@H](O[C@@H]3O[C@H](CO)[C@@H](O)[C@H](O)[C@H]3O[C@@H]3OC[C@@H](O)[C@H](O)[C@H]3O)C[C@]12C (stereo not given in full) | inactive | inactive | inactive | inactive | inactive
C=C1C(=O)O[C@H](CCC)[C@H]1C(=O)O | inactive | inactive | inactive | inactive | inactive
COc1cc2ncnc(Nc3cccc(Cl)c3F)c2cc1OC(=O)N1CCN(C)C[C@H]1C | inactive | inactive | inactive | inactive | inactive
Cc1cc(Nc2nc(NC(C)c3ncc(F)cn3)ncc2Cl)n[nH]1 (stereo not given) | inactive | inactive | inactive | inactive | inactive
CS(=O)(=O)c1ccc([C@H](CC2CCCC2)C(=O)Nc2nccs2)cc1 | inactive | inactive | inactive | inactive | inactive
CC(C)Oc1ccc(C(=O)NC(CNC(=O)CN(C)C)Cc2ccc(-c3cn4cccc(C(C)O)c4n3)cc2)cc1Cl (stereo not given) | inactive | inactive | inactive | inactive | inactive
CN1CCC(Nc2nc(Nc3ccc(Oc4ccccc4)cc3)c3c(=O)[nH]cc(Br)c3n2)CC1 | inactive | inactive | inactive | inactive | inactive
CC1=CC(=O)C2C(C)(C)CCC[C@]2(C)[C@H]1CO (stereo not given in full) | inactive | inactive | inactive | inactive | inactive
C=C(C(=O)O)[C@H]1C[C@]2(C)[C@@H](O)CC[C@]23O[C@H]1C[C@@H]3C | inactive | inactive | 29.9 µM (active) | inactive | inactive
C=C1C(=O)O[C@H]2C1[C@H](OC(=O)/C(=C/CO)COC(=O)/C(C)=C/CO)CC(=C)[C@@H]1CC(=O)[C@@H](C)[C@@H]12 (stereo not given in full) | inactive | inactive | inactive | inactive | inactive
CCC(COC)n1nnc2c(Nc3ccc(OC)cc3C)nc(C)cc21 (stereo not given) | inactive | inactive | inactive | inactive | inactive
O=C(/C=C\c1ccc(O)cc1)N[C@@H](Cc1ccc(O)cc1)C(=O)O | inactive | inactive | 6.56 µM (active) | inactive | inactive
CC1=C(CO)C(=O)O[C@@H]([C@@H](C)[C@H]2CC[C@H]3[C@@H]4C[C@H]5O[C@]56[C@@H](O)C=CC(=O)[C@]6(C)[C@H]4CC[C@]23C)C1 | inactive | inactive | inactive | inactive | inactive
O=C(O)c1ccccc1NC(=O)N1CCC(c2ccccc2C(F)(F)F)CC1 | inactive | inactive | inactive | inactive | inactive
Cc1ccc(NC(=O)c2ccc(CN3CC[C@H](N(C)C)C3)c(C(F)(F)F)c2)cc1Nc1nccc(-c2cncnc2)n1 | inactive | inactive | inactive | inactive | inactive
CC(=O)O[C@@H]1[C@@H](O)[C@H](C)O[C@@H](O[C@H]2[C@@H]3C=CO[C@@H](O[C@@H]4O[C@H](CO)[C@@H](O)[C@H](O)[C@H]4O)[C@@H]3[C@@]3(CO)O[C@@H]23)[C@@H]1OC(=O)/C=C/c1ccccc1 | inactive | inactive | inactive | inactive | inactive
COc1ccc([C@@]2(O)c3c(ccc(CC=C(C)C)c3O)NC(=O)[C@@H]2OC)cc1 | inactive | inactive | inactive | inactive | inactive
C=C1CCC2C(C(C)(C)O)CCC2(C)CC(O)C(=C)CCC1O (stereo not given) | inactive | inactive | inactive | inactive | inactive
COC1/C=C/C(C)(O)C(SCC(N)C(=O)O)CC(=O)OC(C)C(C)CC/C=C/1C (stereo not given) | inactive | inactive | inactive | inactive | inactive
CCCC(=O)C1CCN(c2ncnc3c2CN(C(=O)c2ccc(-c4ccccc4)cc2)CC3)CC1 | inactive | inactive | inactive | inactive | inactive
C=C[C@@](C)(O)CC/C=C(\C)C(=O)O[C@@H]1[C@@H]2O[C@]2(C)[C@H]2[C@H](O[C@@H]3O[C@H](CO)[C@@H](O)[C@H](O)[C@H]3O)OC=C[C@@]12O | inactive | inactive | inactive | inactive | inactive
CNC(=O)c1cc(Oc2ccc3nc(N[C@@H]4CCCC[C@H]4O)sc3c2)ccn1 | inactive | 12 µM (active) | inactive | inactive | inactive
